Screening results from PubChem BioAssay.
Pol kappa inh-1 – DNA polymerase kappa (human) inhibition; hit rate 0.53% among 400,000; Potency, µM (doses to about 107 µM), without a hit: at the highest dose activity, negative = inhibition, most hits filed as inhibitors; purified Pol kappa, fluorescent DNA synthesis assay, 10 min; AID 588579; Q9UBT6; note: potency is the fitted concentration of half-maximal effect; % is set by controls: 0 for no effect and ±100 for the full control effect
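Readout: fluorescence, taken kinetically at 0 and 10 min. Conditions: 10 nM Pol kappa, 15 min RT compound preincubation, 50 nM substrate final. Controls: enzyme-free buffer wells.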
WRN inhibitor – blocks human WRN helicase. Q14191. WRN helicase unwinding, fluorescent forked duplex, kinetic. Potency, µM (series often up to 114 µM), without a hit: at the top dose activity change, negative = inhibition, hits mostly inhibitors. hit rate 0.46% among 360,000; note: potency is the fitted concentration of half-maximal effect; % is set by controls: 0 for no effect and ±100 for the full control effect; nearly all actives have a fitted effect of over 55% in size
Target sequence (Q14191 whole entry, looked up): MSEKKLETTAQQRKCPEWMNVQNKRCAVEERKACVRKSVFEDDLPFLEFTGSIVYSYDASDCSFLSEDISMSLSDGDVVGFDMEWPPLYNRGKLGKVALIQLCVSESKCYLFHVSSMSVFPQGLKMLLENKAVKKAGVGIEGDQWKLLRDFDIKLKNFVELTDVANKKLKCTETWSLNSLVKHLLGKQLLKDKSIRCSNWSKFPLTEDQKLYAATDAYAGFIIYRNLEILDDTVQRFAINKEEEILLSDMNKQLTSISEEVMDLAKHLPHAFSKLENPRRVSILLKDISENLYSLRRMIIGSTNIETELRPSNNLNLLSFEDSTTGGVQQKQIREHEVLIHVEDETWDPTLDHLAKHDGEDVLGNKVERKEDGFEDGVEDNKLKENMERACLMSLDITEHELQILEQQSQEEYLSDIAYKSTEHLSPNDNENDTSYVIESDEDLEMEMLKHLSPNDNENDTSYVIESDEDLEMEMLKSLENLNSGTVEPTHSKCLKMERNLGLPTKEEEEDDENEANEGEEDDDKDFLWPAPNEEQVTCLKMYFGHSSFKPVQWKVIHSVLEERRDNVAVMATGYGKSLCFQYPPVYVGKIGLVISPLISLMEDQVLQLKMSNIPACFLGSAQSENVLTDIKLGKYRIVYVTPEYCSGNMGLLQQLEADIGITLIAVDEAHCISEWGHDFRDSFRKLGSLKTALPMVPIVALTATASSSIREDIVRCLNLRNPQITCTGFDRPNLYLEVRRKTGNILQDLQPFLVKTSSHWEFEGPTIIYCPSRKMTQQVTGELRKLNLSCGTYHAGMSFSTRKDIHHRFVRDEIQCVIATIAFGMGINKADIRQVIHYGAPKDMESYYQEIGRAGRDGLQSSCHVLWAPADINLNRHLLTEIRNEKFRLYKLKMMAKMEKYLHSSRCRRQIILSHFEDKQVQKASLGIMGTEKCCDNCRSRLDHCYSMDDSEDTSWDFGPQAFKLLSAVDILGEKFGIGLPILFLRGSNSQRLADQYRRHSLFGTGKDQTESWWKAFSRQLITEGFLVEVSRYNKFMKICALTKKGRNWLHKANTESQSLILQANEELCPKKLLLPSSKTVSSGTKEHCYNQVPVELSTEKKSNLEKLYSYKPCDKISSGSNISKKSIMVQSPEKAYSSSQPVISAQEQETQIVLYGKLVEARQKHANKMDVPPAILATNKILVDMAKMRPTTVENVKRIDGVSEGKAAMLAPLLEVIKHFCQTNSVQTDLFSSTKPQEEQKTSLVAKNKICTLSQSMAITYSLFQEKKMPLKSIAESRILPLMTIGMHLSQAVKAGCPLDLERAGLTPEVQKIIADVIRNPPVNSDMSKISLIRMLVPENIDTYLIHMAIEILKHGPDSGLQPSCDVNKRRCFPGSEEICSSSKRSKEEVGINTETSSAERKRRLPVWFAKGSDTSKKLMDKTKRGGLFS
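Primary qHTS, 1536-well format. 20 nM WRN + compound, 15 min RT; start with 100 nM forked fluorophore/quencher duplex, 2 mM ATP (final); kinetic read ex 525/em 598 nm.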
PI5P4Ka inh – PI5P4K alpha (human) kinase inhibition | P48426 | PI5P4Kalpha enzyme, ADP-Glo luminescence, 60 min; active compounds read low | max response, % | hit rate 1.2% among 330,000 | AID 652105; active = max response of -50% or lower; inconclusive = between -30% and -50%; inactive = -30% or higher; note: value at the top dose of about 77 µM; % is set by controls: 0 for no effect and ±100 for the full control effect
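ADP-Glo luminescence end-point read after a 60 min room-temperature kinase reaction of PI5P4Kalpha plus substrate, initiated with ATP at 5 microM final. Buffer: 0.038 M HEPES pH 7.4, EGTA, 0.1% CHAPS, 5% DMSO.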
POLB inh – blocks human DNA polymerase beta activity; P06746; Pol beta primer extension/strand displacement, fluorescence kinetic; Potency, µM (doses to about 114 µM), for inactives: top-dose activity change, negative = inhibition, hits mostly inhibitors; hit rate 1.3% among 340,000; note: potency is the fitted concentration of half-maximal effect; % is set by controls: 0 for no effect and ±100 for the full control effect
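Pol beta (10 nM) was preincubated with compound for 15 min at room temperature. The reaction was then started with 50 nM substrate and read immediately and after a further 10 min at room temperature.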
POLI inh – DNA polymerase iota (human) inhibition. Pol iota fluorescent replication assay, 10 min. Potency, µM (doses to about 115 µM), inactives show at the top dose activity, negative = inhibition, hits mostly inhibitors. hit rate 1% among 390,000. AID 588590; note: potency is the fitted concentration of half-maximal effect
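Fluorescent replication assay read twice, at 0 min and 10 min after adding 50 nM (final) substrate. Enzyme (10 nM) and compounds were first incubated 15 min at room temperature; enzyme-free buffer wells were negative controls.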
Pol eta inh-1 – DNA polymerase eta (human) inhibition. recombinant Pol eta, fluorescent DNA replication assay. Potency, µM (series often up to 114 µM), for the others: at the top dose activity change, negative = inhibition, actives largely listed as inhibitors. hit rate 1.2% among 390,000. AID 588591; note: potency is the fitted concentration of half-maximal effect; % is set by controls: 0 for no effect and ±100 for the full control effect
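Pol eta (10 nM) was preincubated with compounds for 15 min at room temperature, after which fluorescent replication substrate (50 nM final) was added to start the reaction. Fluorescence was read kinetically at 0 and 10 min.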
Pol kappa inh-2 – Pol kappa (human) inhibition, cherry-pick confirmation; shares compounds with Pol eta inh-1; purified Pol-kappa, fluorescent strand-displacement substrate; Potency, µM, hits mostly inhibitors; hit rate 76% among 920; AID 720501; note: potency is the fitted concentration of half-maximal effect
Pol eta inh-2 – Pol eta (human) inhibition, cherry-pick confirmation | Pol eta primer extension, TAMRA/BHQ fluorescence, 10 min | shares compounds with Pol eta inh-1 | Potency, µM, hits mostly inhibitors | hit rate 64% among 2,600 | AID 720502; note: potency is the fitted concentration of half-maximal effect
Numbers without * were called inactive; ? = inconclusive; . = not tested or not shown; [ ] = remark or other dose. The list is not random: actives were taken first. Their share in the collection is about 2.8%. Unless noted, calls come from the whole dose curve; as a rule, active = well fitted curve in the direction sought with a large enough effect; inconclusive = small, poorly fitted or top-dose-only effect, or another doubt; inactive = no such curve, though single readings can be large; an effect the other way counts as inactive or inconclusive.

SMILES	Pol kappa inh-1	WRN inhibitor	PI5P4Ka inh	POLB inh	POLI inh	Pol eta inh-1	Pol eta inh-2	others
Cc1c(N2C(=O)/C(=C\C3CC=CCC3)SC2=S)c(=O)n(-c2ccccc2)n1C (stereo not drawn)	-13.9%	-10.3%	-20.6	-5.1%	96.0%	-15.4%	.
COC1=CC(=Cc2c(N)n3nc(CC(=O)N4CCOCC4)sc3nc2=O)C=C(OC)C1=O	79.4µM*	?	-63.8*	?	22.4µM*	20µM*	?
CCC(=O)N1CCc2cc(Br)cc(S(=O)(=O)CCC(=O)N(C)c3cccc(C)c3)c21	-29.6%	.	.	44.7µM*	6.6%	35.5µM*	84.9*
COCCCn1c(Cc2csc(Nc3cccc(Cl)c3)n2)nnc1SCC(=O)OC	39.8µM*	-7.4%[11.6 µM]	.	25.1µM*	22.4µM*	20µM*	37.9*	Pol kappa inh-2=16.8*
CCOC(=O)NCCOc1ccc(Oc2ccccc2)cc1	-1.6%[60.1 µM]	.	.	.	.	.	.
CN(C)c1ccc(C(=O)OCc2ccccc2)cc1	-8.8%	-10.8%	11.8	-0.7%	?	-17.0%	.
C=CCN(C(=O)CCc1ccccc1OC)c1nc(-c2ccc(S(C)(=O)=O)cc2)cs1	-7.5%	4.3%	-4.2	14.2%	?	-8.6%	.
CC(=O)Nc1cc(O)c2nonc2c1O	-14.4%	.	.	.	-91.8%	.	.
COc1ccc(CN2CC(C(=O)NCCCN3CCCC(C)C3)CC2=O)cc1 (stereo not drawn)	0.0%	6.8%	0.0	2.7%	-0.9%	-21.9%	.
Nc1nnc(CC(=O)N/N=C/c2cc([N+](=O)[O-])cc(Br)c2O)s1	50.1µM*	56.2µM*	?	?	?	?	?	Pol kappa inh-2=47.4*
O=C(Nc1sc2c(c1C(=O)O)CCC2)c1ccccc1	?	?	?	20µM*	?	12.6µM*	75.7*
O=C(Cc1cccs1)Nc1nnc(SCc2ccc(C(F)(F)F)cc2)s1	-17.4%	?	?	?	5.5%	?	.
CCOCCCNc1nc2c(C)cccn2c(=O)c1/C=C1\SC(=S)N(C(C)CC)C1=O (stereo not drawn)	-8.6%	?	7.7	17.2%	16.2%	79.4µM*	.	Pol kappa inh-2=26.7*
O=C(Cn1c(O)c(/C=C2\C=Nc3ccc(Br)cc32)sc1=O)N1CCCC1	-15.6%	-15.8%	-1.9	-3.3%	?	-15.6%	.
NNc1cc([N+](=O)[O-])cc2c1C(=O)N(Cc1ccccc1)S2=O (stereo not drawn)	79.4µM*	-10.3%[57.1 µM]	-65.8*	?	35.5µM*	44.7µM*	?	Pol kappa inh-2=?
S=Cc1nc2ccccc2[nH]1	6.6%	.	.	.	42.5%	.	.
COc1ccc(/C=C2\SC(=S)N(NS(=O)(=O)c3ccc(C)cc3)C2=O)c(OC)c1	-8.8%	-35.3%	-75.5*	?	31.7%	?	21.3*
COc1ccc(CCNC(=O)CN2C(=O)COc3ccc(C)cc32)cc1OC	-3.8%	.	.	?	-1.6%	-3.7%	.
CN(Cc1ccccc1)C(=O)C1CCN(S(=O)(=O)c2cc([N+](=O)[O-])ccc2Cl)CC1	-6.0%	-9.6%	-0.9	-1.6%[57.1 µM]	?	-10.9%	.
Cc1cccc(NC(=O)/C(=C\c2ccc([N+](=O)[O-])o2)NC(=O)c2ccc(Cl)cc2)c1	?	-7.2%[11.6 µM]	?	10µM*	?	10µM*	?
COc1ccc(OC)c(NC(=O)C2(C)CCN2C(=O)C2(c3ccc(Cl)cc3)CCC2)c1 (stereo not drawn)	.	-10.2%	7.1	.	.	.	.
Cc1occc1C(=O)Nc1cccc(/C=C/C(=O)O)c1	?	?	-3.0	.	?	17.8µM*	26.9*
N=C1/C(=C\c2ccc(SCc3ccco3)o2)C(=O)N=C2SC=NN12	50.1µM*	56.2µM*	-58.4*	39.8µM*	?	14.1µM*	53.6*
COc1ccccc1C(=O)N/C(=C/c1ccco1)C(=O)Nc1cccc(C(=O)O)c1	44.7µM*	?	?	?	?	20µM*	75.7*	Pol kappa inh-2=33.6*
OCC1(Cc2ccccc2)CCCN(Cc2ccn[nH]2)C1 (stereo not drawn)	7.3%	-3.3%	1.4	-1.1%	37.6%	-17.6%	.
SMILES	Pol kappa inh-1	WRN inhibitor	PI5P4Ka inh	POLB inh	POLI inh	Pol eta inh-1	Pol eta inh-2	others
CCOC(=O)c1c2c(n(Cc3ccccc3)c1C)C(=O)C(=O)c1ccccc1-2	-23.6%	-10.2%	13.6	.	39.8µM*	8.91µM*	84.9*
CC(=O)Nc1sc2c(c1-c1nc3ccccc3s1)CCSC2	.	.	.	.	.	.	75.7*
COc1cc(OC)c(NS(=O)(=O)c2c(C(=O)N3CCCCCC3)c(C)n(C)c2C)cc1Cl	-2.2%	.	.	-3.9%	10.1%	-10.2%	.
O=[N+]([O-])c1ccc(COc2cccc(CN3CCCCC3)c2)cc1	-0.4%	1.5%	-3.0	.	11.2%	-18.2%	.
COc1ccccc1CNC(=O)C(=O)NCC1OCCCN1S(=O)(=O)c1ccc(F)cc1C (stereo not drawn)	-4.3%	-10.7%	5.6	-19.3%	11.8%	?	.
CC(=O)/C(N=Nc1ccc(C(=O)O)cc1[N+](=O)[O-])=C(\C)O	?	3.6%[11.6 µM]	-73.2*	?	50.1µM*	11.2µM*	?
Cc1cc(Cl)n2c(nc3cc(F)c(F)cc32)c1C#N	-1.3%	-10.8%[11.6 µM]	1.2	50.1µM*	6.31µM*	56.2µM*	?
O=C(N/N=C/C=C/c1ccccc1[N+](=O)[O-])c1cc(-c2ccccc2)n[nH]1	-30.8%	-28.8%	-11.1	?	?	?	.
O=c1c2ccccc2nc2sc(Nc3ccc4c(c3)CCC4)nn12	.	.	.	.	.	.	.	Pol kappa inh-2=37.7*
Nc1c(C=C2C=CC(=O)C=C2)c(=O)nc2sc(CC(=O)N3CCOCC3)nn12	-32.3%	-6.9%[11.6 µM]	-22.0	34.3%	-25.9%	?	75.7*
Cc1ccc(-n2nc3ccc(NC(=S)NC(=O)/C=C/c4ccco4)cc3n2)cc1	-7.7%	-17.7%	?	-13.0%	14.0%	?	.
COc1ccc(-c2c(O)c3cc(O)cc(O)c3oc2=O)cc1	11.8%[60.1 µM]	.	.	.	.	.	.
COc1ccccc1NC(=O)Nc1cnccn1	-12.8%	-1.6%	0.7	-20.4%	29.9%	-1.1%	.
